The values that follow come from PubChem BioAssay AID588342 (National Center for Advancing Translational Sciences (NCATS), 2011).

The structures appear in SMILES notation. Screen size: about 360,000 compounds; about 25,000 (6.9%) were called active. Roughly 9% stayed inconclusive and do not appear here. Only a selection was taken, and actives are over-represented in it overall. Unmarked numbers belong to inactive results. Calls come from the whole dose curve; as a rule, active = well fitted inhibition curve with a large enough effect; inconclusive = small, poorly fitted or top-dose-only effect; inactive = flat fitted curve, though single readings scatter.

The target in the test is Luciferin 4-monooxygenase (Photinus pyralis) (UniProt P08659). In words: qHTS profiling assay for firefly luciferase inhibitor/activator using purifed enzyme and Km concentrations of substrates (counterscreen for miR-21 project).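 For activity change, negative = inhibition: plate controls were vehicle for no effect and reference inhibitor for full effect.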 Note: nearly all actives have a fitted effect of over 55% in size. As to conditions: purified FLuc, luminescence inhibition; series mostly up to 57.5 µM; activity change, negative = inhibition: at the top concentration. From the text: MLPCN Grant: 1 R21 NS059478-01 (miR-21 grant) Assay Provider: NCGC NCGC Assay Overview: Firefly (Photinus pyralis) luciferase is one of the most commonly used transcriptional reporters for a number of reasons. It is considered one of the more dynamically responsive reporters -that is, responsive to changes in reporter transcription - as it requires no post-translational modifications and is enzymatically active directly after protein synthesis (Wood, 1998). Additionally, the half-life of the luciferase protein is short relative to other reporter-gene products (Wood, 1995). Whereas reporters with long half-lives potentially allow for increased signal due to accumulation of reporter-gene product, once accumulated in the cell, dynamic changes in reporter-gene expression may be difficult to detect(Fan and Wood, 2007; Almond et al., 2004). It has been shown that wild-type P. pyralis luciferase has a half-life of approximately […] hours in mammalian cells (Thompson et al., 1991). Firefly luciferase reporter-gene assays are also generally considered one of the most sensitive assay types (Wood, 1995; Wood, 1998). Although light produced in a bioluminescence reaction is of lower intensity than that produced during fluorescence emission, this is offset by little to no background light inherent to luminescent assays. Thus the luciferase reporter can be expressed at much lower levels than fluorescent proteins while still providing robust signal. # However, it was initially observed, in 1991, by Thompson et al., that compounds that resemble the substrates of firefly luciferase (FLuc) can act as competitive inhibitors of the enzyme, and that these compounds, upon interaction with luciferase in the cell, can actually stabilize the protein and increase its half-life. Accumulated intracellular FLuc protein can be measured as an increase in luminescence signal, upon addition of detection reagents (which contain high concentrations of FLuc substrates) commonly used in high-throughput screening. In cell-based reporter gene assays that use FLuc as the reporter gene to quantitate the potential influence of a given compound against the target biology, this apparent increase in luminescence can mistakenly be interpreted as identification of a compound that is active against the target of interest. This is the case for the miR-21 FLuc reporter gene assay used to identify inhibitors of the miR-21 pathway (PubChem AID 2289) - compounds of interest will inhibit miR-21 biogenesis/expression or activity, and are identified by causing an increase in luminescence, due to increased FLuc translation. However, FLuc inhibitory compounds that stabilize the FLuc protein will give an identical read-out, making it difficult to distinguish compounds that are active against the target from those active against FLuc. Previous profiling work to determine the prevalence of compounds that affect FLuc enzymatic activity (PubChem AID 411) identified that ~3% of the MLSMR library (then at ~72K) inhibited FLuc. […] Since the MLSMR had grown to ~350K compounds, and since it was expected that a significant percentage of compounds found active in the miR-21 FLuc assay would be FLuc inhibitors, the library was screened for activity against FLuc using a biochemical assay of purified FLuc and KM concentrations of FLuc substrates (D-luciferin and ATP).
Chain of Luciferin 4-monooxygenase (Photinus pyralis) (P08659 whole entry, looked up): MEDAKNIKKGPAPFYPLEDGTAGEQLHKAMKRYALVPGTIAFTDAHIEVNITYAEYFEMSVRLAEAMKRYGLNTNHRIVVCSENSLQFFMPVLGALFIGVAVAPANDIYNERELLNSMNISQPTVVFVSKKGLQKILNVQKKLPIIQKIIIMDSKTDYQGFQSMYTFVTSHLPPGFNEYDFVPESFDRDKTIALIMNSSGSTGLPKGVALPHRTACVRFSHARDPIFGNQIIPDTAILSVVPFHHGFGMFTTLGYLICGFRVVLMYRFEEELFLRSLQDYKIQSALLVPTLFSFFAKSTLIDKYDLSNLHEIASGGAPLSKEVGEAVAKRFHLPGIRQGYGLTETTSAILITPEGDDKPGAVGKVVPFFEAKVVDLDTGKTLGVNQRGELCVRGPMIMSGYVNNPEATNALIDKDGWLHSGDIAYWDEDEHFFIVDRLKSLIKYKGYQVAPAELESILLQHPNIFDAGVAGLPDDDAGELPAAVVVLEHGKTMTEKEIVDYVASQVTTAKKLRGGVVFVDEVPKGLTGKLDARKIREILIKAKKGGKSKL
NCGC Assay Protocol Summary: Reagents: 50mM Tris acetate, pH 7.5; 10mM Mg acetate; 10uM D-luciferin (Sigma #L9504); 10uM ATP; 0.01% Tween-20; 0.05% BSA; 10nM P. pyralis luciferase (Sigma #L9506) Control compounds used were two known firefly luciferase inhibitors (compounds (2) and (5) in Auld et al., 2010), and DMSO. […]
(In general: qHTS replaces the single test concentration by a dilution series.)
Take `CC(C)CNC(=O)COC(=O)/C=C/c1ccccc1[N+](=O)[O-]`: the “activity change, negative = inhibition” value is -0.249%.

For the compound `Cn1cccc1/C=N/NC(=O)CNc1cccc2ccccc12`, the “activity change, negative = inhibition” value was -17%.

With `CCOC(=O)C1CCCN(S(=O)(=O)c2cc(-c3cc(C)no3)ccc2OC)C1` (centres undefined), the “activity change, negative = inhibition” value was 5%.

In the case of `CC(C)Cn1c(=O)c2ccccc2n2c(-c3cccc(Cl)c3)nnc12`, the “activity change, negative = inhibition” value is -7.72%.

For the compound `O=C(Nc1cccn(Cc2ccccc2Cl)c1=O)NC1CCCCC1`, the Potency is 21.3 µM (active).

`Cc1nnc(SCC(=O)N2CCN(c3ccccc3)CC2)n1-c1ccccc1`: the “activity change, negative = inhibition” value is 1.26%.

Turning to `CN(C)c1ccc(-c2nnc(-c3cccnc3)o2)cc1`, the Potency was 9.53 µM (active).

Turning to `Cc1c(NC(=O)Cc2ccccc2)cccc1-c1nc2cccnc2s1`, the “activity change, negative = inhibition” value is 1.87%.

Turning to `Cc1ccccc1OCc1nc2c3cnn(-c4ccccc4F)c3ncn2n1`, the “activity change, negative = inhibition” value is -0.731%.

In the case of `CSc1nc(Nc2ccc(F)cc2)cc(-c2ccccc2)n1`, the “activity change, negative = inhibition” value was -13%.

As for `CC(=O)Nc1ccc(S(=O)(=O)N(C)CC(=O)NCCC2=CCCCC2)cc1`, the “activity change, negative = inhibition” value is 2.77%.

For the compound `COc1ccccc1NC(=O)c1sc2nc(C)c(C(=O)Nc3ccc(Cl)cc3)c(-c3ccc(Br)cc3)c2c1N`, the “activity change, negative = inhibition” value is -1.17%.

For `Cn1c(CNC(=O)C(C)(C)C)nc2ccccc21`, the “activity change, negative = inhibition” value is -0.0419%.

As to `COc1ccc(/C(N)=N/OC(=O)Cc2ccccc2)cc1`, the Potency was 19 µM (active).

In the case of `Cc1ccccc1NC(=O)CSc1ccc2nnc(-c3ccccn3)n2n1`, the “activity change, negative = inhibition” value was -2.1%.

With `O=C(Nc1ccncc1)c1cc2ccccc2o1`, the Potency is 12 µM (active).

As to `O=C(c1cccs1)c1cn(CCOc2ccc(Cl)cc2)c2ccccc12`, the “activity change, negative = inhibition” value is -4.78%.

Regarding `CSc1ncc(C(=O)Nc2ccc(C)cc2C)c(C)n1`, the “activity change, negative = inhibition” value was -0.488%.

`O=C(Nc1ccc(Cl)cn1)c1ccc2c(c1)OCCO2`: the Potency was 1.35 µM (active).

In the case of `CCc1cc2c(cc3c(=O)n(CC(=O)N4CCN(c5cc(Cl)ccc5C)CC4)nc(CC)n32)s1`, the “activity change, negative = inhibition” value is -10.4%.

For `COc1ccc(C)cc1NC(=S)N1CCOCC1`, the “activity change, negative = inhibition” value was 5.69%.

Turning to `Cc1cccc(N(C(=O)Cc2cccs2)C(C(=O)NCc2ccco2)c2ccncc2)c1` (centres undefined), the “activity change, negative = inhibition” value is -0.4%.

On to `Cc1cc(-c2csc(N)n2)c(C)n1-c1ccccc1`, for which the Potency was 19 µM (active).

For the compound `O=C(NCCC1=CCCCC1)C1CCN(Cc2cnn(-c3ccccc3)c2-n2cccc2)CC1`, the “activity change, negative = inhibition” value is 0.886%.

Regarding `CC(C)(C)c1ccc(C(=O)Nc2ccc3c(c2)CCCN3C(=O)c2cccs2)cc1`, the “activity change, negative = inhibition” value was -13.7%.

In the case of `O=C(c1ccc2c(c1)N(Cc1ccccc1)C(=O)c1ccccc1S2(=O)=O)N1CCC(Cc2ccccc2)CC1`, the “activity change, negative = inhibition” value is 2.38%.

As for `O=C(Cn1cnc2c(cnn2-c2ccc(F)cc2)c1=O)NCCc1ccccc1`, the “activity change, negative = inhibition” value was 0.0901%.

`S=C(NNC(=S)NC1CC2CCC1C2)NC1CC2C=CC1C2` (centres undefined): the “activity change, negative = inhibition” value is -0.235%.

With `c1ccc(CN2CCC(N=C3NN=C(c4ccc5c(c4)OCCO5)CS3)CC2)cc1`, the “activity change, negative = inhibition” value was -19.4%.

For the compound `COc1ccc(Cn2c(=O)n(-c3ccccc3C)c(=O)c3c4c(sc32)CN(C(C)=O)CC4)cc1`, the “activity change, negative = inhibition” value was 3.07%.

As to `CCCCC/C=C/C1=CC(=O)C[C@H](c2ccc(Cl)cc2)C1`, the “activity change, negative = inhibition” value was -0.231%.

Take `COc1ccccc1C(=O)NC(CCSC)C(=O)NNC(=O)c1csc(N2CCOCC2)n1` (centres undefined): the “activity change, negative = inhibition” value was 2.94%.

For the compound `CCS(=O)(=O)Nc1cccc(-c2cc(-c3ccccc3)c3cc(C)ccc3n2)c1`, the “activity change, negative = inhibition” value is -1.35%.

Consider `Cc1cc(=O)c2cc(C(=O)Nc3cccc(C)c3C)ccc2[nH]1`, for which the “activity change, negative = inhibition” value is -4.94%.

As for `CCCCc1nn2c(=O)cc(COC(=O)c3ccc(NC(=O)c4ccccc4C)cc3)nc2s1`, the “activity change, negative = inhibition” value is -2.13%.

For `COc1ccc(Nc2ncnc3sc(C)cc23)cc1`, the Potency is 16.9 µM (active).

Turning to `CN(C)S(=O)(=O)c1cccc(C(=O)OCC(=O)N2CCCC2=O)c1`, the “activity change, negative = inhibition” value was 0.332%.

`Cc1ccc(Oc2c(C(F)(F)F)oc3c(CN4CCCCC4)c(O)ccc3c2=O)cc1`: the “activity change, negative = inhibition” value was -0.577%.

Take `O=C(COC(=O)c1ccccc1Cl)NC1CCCCCCC1`: the Potency was 12 µM (active).

With `CC(=O)c1ccc(N2CCN(c3nc4c(S(=O)(=O)c5ccccc5)nnn4c4ccc(Cl)cc34)CC2)cc1`, the “activity change, negative = inhibition” value is 1.59%.

For `CC1CCCCN1S(=O)(=O)c1ccc(F)c(C(=O)Nc2ccccc2C(F)(F)F)c1` (centres undefined), the “activity change, negative = inhibition” value is -1.59%.

`Nc1c(-c2ccc(F)cc2)cnn1C1CCS(=O)(=O)C1` (centres undefined): the “activity change, negative = inhibition” value is 0.904%.

`Cn1nnnc1SCCCNCc1ccc(Cl)cc1`: the “activity change, negative = inhibition” value was -1.11%.

As for `N#Cc1nc(-c2cccc3ccccc23)oc1N`, the “activity change, negative = inhibition” value is -11.7%.

Consider `COc1ccc(N(CC(=O)NCCc2ccc(Cl)cc2)S(=O)(=O)c2c(C)nn(C)c2C)cc1`, for which the “activity change, negative = inhibition” value is -0.382%.

Regarding `CCNS(=O)(=O)c1cc(-c2nnc(Nc3cccc(C(F)(F)F)c3)c3ccccc23)ccc1C`, the “activity change, negative = inhibition” value was 3.64%.

Consider `COc1cc(NC(=O)CN2CCN(S(=O)(=O)c3ccc(Br)cc3)CC2)cc(OC)c1`, for which the “activity change, negative = inhibition” value is -0.515%.

`CCC1C(=O)c2ccccc2N(C)C1=O` (centres undefined): the “activity change, negative = inhibition” value is 3.54%.

Take `CCN(c1ccccc1)S(=O)(=O)c1cc(C(=O)NCc2ccccn2)ccc1C`: the “activity change, negative = inhibition” value was -1.73%.

As for `CC(=O)c1ccc2c(c1)c1ccccc1n2CC(C)C`, the “activity change, negative = inhibition” value is -4.18%.

Turning to `COc1cccc(Nc2ncccc2C(=O)O)c1`, the Potency was 19 µM (active).

For `Cc1cc(Nc2ccc(N3CCOCC3)cc2)c2cccc(C)c2n1`, the “activity change, negative = inhibition” value was -2.45%.

`CCOC(=O)Cc1csc(NC(NC(=O)OCC)(C(F)(F)F)C(F)(F)F)n1`: the “activity change, negative = inhibition” value was 0.679%.

On to `CC(=O)Oc1ccc(C(=O)Nc2nccs2)cc1`, for which the Potency was 10.7 µM (active).
